Laboratory results from PubChem BioAssay (NCATS).
Records with an inconclusive call do not appear. The source made the active and inactive calls. Calls come from the whole dose curve; as a rule, active = well fitted cell-killing curve with a large enough effect; inconclusive = small, poorly fitted or top-dose-only effect, or effect the other way; inactive = no such curve, though single readings can be large or run the other way.

Experiment: Viability qHTS for spleen associated tyrosine kinase inhibitor (SYKi) drug resistant MV4-11 cells (AID 1963824); note: nearly all actives have a fitted effect of over 35% in size
Settings: SYKi-resistant MV4-11 viability, CellTiter-Glo, 72 h; series mostly up to 45 µM
Text: Department of Medicine, Hematology/Oncology
University Hospital Frankfurt, Germany.
Trials have shown promising clinical activity of the selective SYK inhibitor entospletinib in patients with high expressing HOXA9/MEIS1 acute leukemias. As the development of resistance mechanisms is a common problem in the use of targeted drugs, we performed a chemical library screen to identify drug sensitivities in SYK inhibitor resistant AML cells. […] Glucocorticoids are potent immunosuppressants which work in part by inhibiting the transcription of cytokine genes.
Described herein is a viability screen to look for activity in the SYK inhibitor drug resistant cell line against four NCATS compound libraries (MIPE 5.0, NPC, NPACT, and Kinase) totaling 11372 compounds. Active hits were reacquired for confirmation and further secondary assay testing.
SEQUENCE No. (e.g., 1, 2, 3, etc.); […] (e.g., Cells, Incubation, Reagent, etc.); VALUE; DESCRIPTION.
1; Media; 2uL; white, solid-bottom Corning assay plate.
2; Compounds; 23nL; Echo acoustic dispenser.
3; Cell; 5uL; 500 cells per well.
4: Incubation; 72hr; 37 C, 5% CO2, 95% humidity.
5; Reagent; 3uL; CellTiter-Glo reagent (Promega).
6; Incubation; 10min; room temperature.
7; Detection; Luminescence; ViewLux plate reader (PerkinElmer).
NOTES (numbers refer to Sequence numbers above
1. Quantitative high-throughput screening (qHTS) of small molecule compounds was conducted on drug resistant SYKi MV4-11 cell line.
2. Twenty-three nanoliter of small molecule compounds were added to each assay plates using the Echo acoustic dispenser (Beckman Coulter).
3. Cells were seeded into the assay plates at a final density of 500 cells in 5uL of media per well using the Multidrop Combi dispenser.
4. Plates were covered with stainless steel gasketed lids and incubated for 72 hours at standard cell culture conditions.
5. Viability was assessed by adding 3uL of CellTiter-Glo detection reagent (Promega).
6. Plates were covered with gasket lids and incubated for 10 minutes at room temperature.
7. Luminescence was measured on a ViewLux plate reader (PerkinElmer).
Potency is the fitted concentration of half-maximal effect.

SMILES	Potency
Nc1ccn(CC(CO)OCP(=O)(O)O)c(=O)n1 (stereo not drawn)	inactive
COC(=O)[C@]12CCC(C)(C)C[C@H]1[C@H]1C(=O)C=C3[C@@]4(C)C=C(C#N)C(=O)C(C)(C)[C@@H]4CC[C@@]3(C)[C@]1(C)CC2	2630 nM (active)
CC1(C)CC[C@]2(NC(=O)C(C)(F)F)CC[C@]3(C)[C@H](C(=O)C=C4[C@@]5(C)C=C(C#N)C(=O)C(C)(C)[C@@H]5CC[C@]43C)[C@@H]2C1	2630 nM (active)
